Growth data for eight compounds are collected here from PubChem BioAssay (NCI).

What all share (test): NCI-60 one-dose screen, 48 h (100 = growth as untreated, 0 = no growth, -100 = all killed)
Conditions in all cases: 10 µM unless noted

In experiment [1] the test system is DU-145 prostate.
For experiment [2], the system named is K-562 leukemia.
Experiment [3] has as its system MALME-3M melanoma.
The subject of experiment [4] is MDA-MB-231 breast.
Experiment [5] relates to RXF 393 renal.
Experiment [6] deals with SF-268 CNS.
Experiment [7] has as its system SF-295 CNS.
Experiment [8] has as its system SF-539 CNS.
The test system of experiment [9] is UACC-257 melanoma.
Experiment [10] has as its system M14 melanoma.
For experiment [11], the system named is HCT-15 colon.
Experiment [12] deals with HT29 colon.
Experiment [13] relates to SNB-75 CNS.
The subject of experiment [14] is SNB-19 CNS.
Experiment [15] has as its system U251 CNS.
Experiment [16] relates to PC-3 prostate.
Experiment [17] concerns SK-MEL-5 melanoma.
Experiment [18] relates to UACC-62 melanoma.
Experiment [19] has as its system LOX IMVI melanoma.
Experiment [20] deals with SK-MEL-28 melanoma.

The structures appear in SMILES notation. This is part of a sample that, as a whole, favours compounds with a hit. Of some 83,000 tested, about 20% had one in any assay.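 For each line, cells grew in 96-well plates with the test compound present at a single concentration for 48 hours.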 A number with no mark means an inactive call. Calls of active or inactive are those of the source. How the source made its calls: active means growth percent below 10; inactive means the rest.

For `COc1cc(-c2nc(SCC(C)C)nc(Nc3cccc4ccccc34)c2C#N)cc(OC)c1OC`, the growth in [1] was 94.4%; in experiment [2] it was 57%; in [3] it was 87.7%; in [4] it was 57.1%; in experiment [5], 119%; in experiment [6] it was 92.6%. The growth in experiment [7] was 101%; in experiment [8], 101%; in experiment [9] it was 106%; in experiment [10], 103%; in experiment [11], 74.3%; in experiment [12], 89.9%. Also, the growth in [13] was 94.3%; in experiment [14] it was 106%; in experiment [15], 59.1%; in experiment [16] it was 57.1%; in experiment [17], 95.5%; in experiment [18] it was 86.5%. Moreover, the growth is 103% in [19] and 110% in experiment [20].
For `COc1ccccc1Nc1nc2c(s1)C1=CC[C@H]3[C@@H]4CC[C@H]([C@H](C)CCCC(C)C)[C@@]4(C)CC[C@@H]3[C@@]1(C)CC2`, the growth is 103% in experiment [1]; 102% in [2]; 101% in experiment [3]; 103% in [4]; 117% in [5]; 102% in experiment [6]. In addition, the growth is 108% in experiment [7]; 104% in experiment [8]; 110% in [9]; 101% in [10]; 103% in experiment [11]; 101% in experiment [12]. Also, the growth was 97.6% in experiment [13]; 104% in [14]; 113% in experiment [15]; 92.7% in [16]; 100% in [17]; 96.7% in [18]. In addition, the growth was 94% in experiment [19] and 110% in experiment [20].
Regarding `COc1cc(CNS(=O)(=O)c2ccc(C)cc2)ccc1OCc1cn(-c2ccc(Br)cc2)nn1`, the growth was 104% in experiment [1]; 94.3% in experiment [2]; 104% in experiment [3]; 103% in [4]; 97.1% in experiment [5]; 93.8% in experiment [6]. Further, the growth is 97.2% in experiment [7]; 107% in experiment [8]; 110% in experiment [9]; 106% in experiment [10]; 103% in experiment [11]; 105% in experiment [12]. Besides, the growth is 87% in experiment [13]; 104% in [14]; 101% in experiment [15]; 92.2% in experiment [16]; 97.8% in experiment [17]; 94.3% in [18]. Also, the growth in experiment [19] is 97.9%; in [20] it was 99.7%.
Consider `CC(=O)N1N=C(c2ccc(Nc3nc(Nc4ccc(Cl)cc4)nc(Nc4ccc(Cl)cc4)n3)cc2)CC1c1ccco1` (stereo not given), for which the growth in experiment [1] is 107%; in experiment [2] it was 79.5%; in [3], 97.9%; in experiment [4], 92.7%; in [5] it was 71.1%; in [6], 103%. Further, the growth is 92.8% in [7]; 96% in experiment [8]; 96.4% in experiment [9]; 90.5% in [10]; 85.7% in experiment [11]; 97.8% in experiment [12]. Besides, the growth in [13] was 112%; in experiment [14] it was 101%; in experiment [15], 81.7%; in [16], 87.6%; in [17] it was 75.9%; in experiment [18], 89.9%. Further, the growth in experiment [19] was 95.7%; in experiment [20], 111%.
Regarding `Fc1ccc(Nc2nc3nonc3nc2Nc2ccc(I)cc2)cc1`, the growth in experiment [1] is 23%; in [2] it was 6.8% (active); in experiment [3], -25.6% (active); in [4], -23.5% (active); in experiment [5], -10.2% (active); in [6], 22%. For the same compound, the growth is -43.6% (active) in experiment [7]; 7.05% (active) in [8]; -24.5% (active) in experiment [9]; -3.95% (active) in experiment [10]; 6.8% (active) in experiment [11]; 3% (active) in [12]. The growth was -5.57% (active) in [13]; 18.6% in experiment [14]; -45% (active) in experiment [15]; 4.86% (active) in [16]; -72.7% (active) in [17]; -21.4% (active) in experiment [18]. Moreover, the growth was -26.9% (active) in experiment [19] and 17.1% in [20].
`C=C1C(=O)O[C@H]2[C@H]1CC/C(COC(=O)CCSCCC(=O)OC/C1=C/CC[C@@]3(C)O[C@H]3[C@H]3OC(=O)C(=C)[C@@H]3CC1)=C\CC[C@@]1(C)O[C@@H]21`: the growth in [1] is 20.1%; in experiment [2], 2.89% (active); in experiment [3] it was -13.7% (active); in experiment [4], -52.1% (active); in experiment [5], -95.3% (active); in [6], 24.2%. The growth in experiment [7] was 62.7%; in experiment [8], -15.1% (active); in experiment [9] it was -13.7% (active); in [10], -12% (active); in experiment [11], -6.34% (active); in experiment [12], -9.93% (active). The growth in [13] is 48.6%; in experiment [14], 55%; in experiment [15] it was 6.76% (active); in [16] it was -14.5% (active); in [17], 54.3%; in [18] it was -67% (active). Further, the growth in experiment [19] was -79.3% (active); in experiment [20] it was -35.6% (active).
Turning to `O=C(Cn1c(-c2ccc([N+](=O)[O-])cc2)nc2ccccc21)NNC(=O)c1cccnc1`, the growth in [1] is 90.3%; in experiment [2], 63.4%; in [3] it was 105%; in experiment [4], 92.4%; in [5] it was 98.7%; in experiment [6] it was 89.2%. The growth in experiment [7] is 83.4%; in [8], 88.9%; in experiment [9] it was 86.7%; in experiment [10] it was 91%; in experiment [11], 80.9%; in experiment [12], 77.2%. In addition, the growth in experiment [13] is 53.3%; in experiment [14], 86.5%; in experiment [15] it was 77.9%; in experiment [16], 69%; in experiment [17] it was 83.8%; in experiment [18], 66.2%. Further, the growth in [19] is 65.3%; in [20], 108%.
Take `N#CC1=C(N)Oc2c(sc3c(Br)cccc23)C1c1ccc(F)cc1` (stereo not given): the growth in [1] is 24.1%; in [2], 9.02% (active); in experiment [3], 49.4%; in experiment [4], 16.9%; in experiment [5], -2.88% (active); in [6], 25.5%. For the same compound, the growth was 5.32% (active) in experiment [7]; -27.1% (active) in [8]; 74.1% in experiment [9]; 9.58% (active) in experiment [10]; 10.3% in experiment [11]; 1.78% (active) in experiment [12]. For the same compound, the growth in [13] is 34.3%; in [14], 47.8%; in experiment [15], 21.4%; in experiment [16], 23.6%; in experiment [17], 23.6%; in [18] it was 26.4%. Further, the growth in [19] was 27.4%; in experiment [20] it was 57.6%.
